TDP1 cell CPT: growth inhibition of DT40 Tdp1-/-;hTDP1 cells with camptothecin (screen for TDP1 inhibitors). Potency, µM (highest dose often 46.2 µM), for inactives: at the top dose activity change, negative = growth inhibition, actives largely listed as inhibitors. chicken DT40 Tdp1-/-;hTDP1 cells + 20 nM CPT, ATP luminescence, 48 h. hit rate 12% among 420,000. AID 686979; further: nearly all actives have a fitted effect of over 55% in size
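Chicken DT40 Tdp1-/- cells stably complemented with human TDP1 were seeded at 400 cells/well in medium containing 20 nM camptothecin, exposed to pin-transferred compounds, and grown at 37 °C for at least 48 hr. Viability was read as ATP luminescence.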
HT1080 IDH1KD tx: HT-1080 IDH1 knockdown cell toxicity (counter line) | HT-1080 IDH1 knockdown viability, ATP luminescence, 48 h | Potency, µM (titrated, usually from 46.1 µM), for the others: top-dose activity, negative = toxicity, hits mostly cytotoxic | hit rate 2% among 360,000;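 further: 0% = DMSO wells and -100% = cell-free medium wells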
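% activity derives from luminescence (CellTiter-Glo), normalised to DMSO and no-cell wells. HT-1080-IDH1KD cells, 750/well, had 48 h compound exposure at 37 °C.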
KB-V1 cytotox: kills drug-selected multidrug resistant KB-V1 cells | hit rate 3.4% among 400,000 | KB-V1 MDR cells viability, CellTiter-Glo, 72 h | AID 1347076 | Potency, µM (highest dose often 46.1 µM), actives largely listed as cytotoxic; further: nearly all actives have a fitted effect of over 60% in size
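Cytotoxicity via CellTiter-Glo luminescence after 72 h compound exposure at 37 degrees C. Cells: drug-selected KB-V1 line, DMEM phenol-red free plus 10% FBS. Compounds tested at multiple concentrations; normalized data fitted to concentration-effect curves.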
HT1080NT lethal: kills 2HG-producing HT-1080-NT fibrosarcoma cells; HT-1080-NT fibrosarcoma viability, CellTiter-Glo ATP luminescence, 48 h; Potency, µM (series often up to 46.1 µM), for the others: at the highest dose activity, negative = less viability, most hits filed as cytotoxic; hit rate 1.6% among 360,000;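 further: NT is the 2HG producing partner of a matched IDH1 knockdown line; 0% = DMSO-treated cells and -100% = media-only wells without cells; nearly all actives have a fitted effect of over 55% in size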
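Viability by CellTiter-Glo luminescence after 48 h compound exposure at 37C of HT-1080-NT cells (750/well, RPMI, 5% FBS). % activity scaled between DMSO wells and medium-only wells, then curve-fitted and categorized by curve class.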
KB-3-1 cytotox: kills parental KB-3-1 adenocarcinoma cells; KB-3-1 viability, CellTiter-Glo ATP luminescence, 72 h; Potency, µM (series often up to 46.1 µM), hits mostly cytotoxic; hit rate 1.4% among 400,000; AID 1347075; further: nearly all actives have a fitted effect of over 60% in size
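Cytotoxicity in the drug-sensitive parental line KB-3-1 was scored as loss of CellTiter-Glo luminescence following 72 h incubation with compound. Values come from curve fitting of normalized concentration-response data.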
DT40 TDP1 no CPT: qHTS for Inhibitors of human tyrosyl-DNA phosphodiesterase 1 (TDP1): qHTS in cells in absence of CPT; DT40 Tdp1-/- hTDP1 cells, no CPT, ATP luminescence, 48 h; Potency, µM (highest dose often 46.2 µM), without a hit: at the highest dose activity change, negative = growth inhibition, usual class: inhibitors; hit rate 15% among 420,000; AID 686978, 2013; further: nearly all actives have a fitted effect of over 55% in size
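Readout: luminescence from CellTiter-Glo after 30 min in the dark at RT. Cells: DT40 Tdp1-/- with stable hTDP1, 400/well. Exposure: compounds alone, ≥48 hr, 37 °C.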
* = called active by the depositor; i = inactive; ? = inconclusive; . = no result shown; [ ] = remark or other dose. Compounds with a hit are over-represented: about 19% of the library has one in this group of screens. The call rests on the fitted dose curve; in most records, active means well fitted curve in the direction sought with a large enough effect; inconclusive means small, poorly fitted or top-dose-only effect, or another doubt; inactive means no such curve, though single readings can be large; an effect the other way counts as inactive or inconclusive. Unless noted, on the % scale 0 is the no-effect control and ±100 the full control effect; potency means the concentration at half of the fitted maximal effect.

SMILES | TDP1 cell CPT | HT1080 IDH1KD tx | KB-V1 cytotox | HT1080NT lethal | KB-3-1 cytotox | DT40 TDP1 no CPT
COc1cccc(C2c3cc4c(cc3OC(NNC(N)=O)C2C)OCO4)c1O (centres undefined) | 4.6µM* | 6.5µM* | 4.6µM* | 4.6µM* | 1.5µM* | 4.1µM*
Cc1cc(C(=O)N/N=C/c2ccc(-c3ccc([N+](=O)[O-])cc3Cl)o2)n[nH]1 | -16% | 1% | i | -2% | i | -29%
N#Cc1ccc(OCC(=O)N2CCN(S(=O)(=O)c3ccc(Cl)s3)CC2)cc1 | 16µM* | -11% | i | -16% | i | ?
CCOC(=O)c1c(-c2ccc(C)o2)csc1NC(=O)CN1CCCCC1 | ? | ? | ? | ? | i | 21µM*
CCOC(=O)c1c(-c2ccccc2)nnn1-c1nc(OC)nc(N2CCOCC2)n1 | 23µM* | 8% | i | 5% | i | 16µM*
Nc1ccc2cccnc2c1 | ? | . | ? | . | ? | -29%
CCN(CC)CCSc1nc(O)c(-c2ccccc2)c(=O)[nH]1 | 5% | 9% | i | 2% | i | -22%
CC1(C)CCc2cc(O)ccc2O1 | 0% | 20% | . | 14% | . | -4%
CCc1cc(-c2[nH]ncc2-c2ccc(OC)cc2)c(O)cc1O | ? | ? | ? | ? | ? | 18µM*
CSc1ccc(CNC(=O)C2(C)CCCN2CC(C)C)cc1 (centres undefined) | 18µM* | 12% | i | -2% | i | 16µM*
Cc1ccc(S(=O)(=O)c2nc(-c3cccc(Br)c3)oc2N2CCCCCC2)cc1 | ? | . | i | . | i | ?
CCCCC(CC)CNC(=O)c1cc2ccccc2c(=O)o1 (centres undefined) | -5% | 2% | i | 13% | i | ?
Cc1cc(N2CCN(c3ccc(F)cc3)CC2)nc(-c2ccccc2)n1 | 9.2µM* | 15%[9.24 µM] | i | 0% | i | 8.2µM*
Cc1ccc(S(=O)(=O)Cc2ccc(C(=O)N3CCN(c4cc(C)ccc4C)CC3)o2)cc1 | 15µM* | 5% | 18µM* | 13% | ? | 12µM*
O=S(=O)(NCCN1CCOCC1)c1ccc(F)c(Cl)c1 | 18µM* | 19% | i | 16% | i | 16µM*
O=C1C(O)=C(O)C(=O)c2ccccc21 | ? | -17% | i | -20% | i | ?
CC(NC(=O)Cc1cccs1)C(c1cccs1)N1CCN(c2ccccc2)CC1 (centres undefined) | ? | 0% | i | 0% | i | ?
CC1=C(C(=O)Nc2cccnc2)C(c2ccccc2)n2nc(SCc3ccccc3F)nc2N1 (centres undefined) | ? | . | ? | . | i | ?
CCc1c(C)nc(SCCOc2ccc(OC)cc2)[nH]c1=O | ? | 4% | i | 6% | i | ?
COc1ccc(CNC(=O)C2CC(C)=C(C)CC2C(=O)O)cc1OC (centres undefined) | 1.3µM* | 2% | ? | 1% | i | 1.3µM*
COc1ccc(N2CCN(C(=O)c3cccc(S(=O)(=O)N4CCCc5ccccc54)c3)CC2)cc1 | ? | -13% | i | -11% | i | ?
COc1ccccc1C1=NC(c2ccc(F)cc2)N=C1C (centres undefined) | -10% | -12% | ? | -9% | 18µM* | ?
CCN1CCN(C(=O)C(=O)c2c(C)[nH]c3ccccc23)CC1 | -2% | 5% | ? | 0% | i | 17%
O=C(CSc1nccn1Cc1ccccc1)Nc1ccc2c(c1)OCCO2 | 8% | . | . | . | . | -17%
COC(=O)C1CCN(Cc2ccc3c(c2)CN(C(=O)c2sc(C)nc2C)CCO3)CC1 | -8%[9.04 µM] | . | . | . | . | -15%
SMILES | TDP1 cell CPT | HT1080 IDH1KD tx | KB-V1 cytotox | HT1080NT lethal | KB-3-1 cytotox | DT40 TDP1 no CPT
COC(=O)Cn1c(=NC(=O)CSC(C)=O)sc2ccccc21 | ? | 2% | i | ? | i | ?
COc1ccc(N2CCN(c3nc4ccc(C(=O)c5ccccc5)cc4n4cnnc34)CC2)cc1 | 16µM* | . | i | . | i | -96%
Cc1ccccc1CNC(=O)c1cccc(NC(=O)N2CCSc3ncccc32)c1 | 18µM* | . | i | . | i | 16µM*
CN1CCN(C(=O)c2ccc(S(=O)(=O)c3ccc(Br)cc3)cc2)CC1 | ? | 1% | i | -6% | i | 18µM*
CCc1cc2c(=O)n(Cc3ccco3)c(SCC(=O)N(C)C3CCS(=O)(=O)C3)nc2s1 (centres undefined) | -24% | -12% | ? | -7% | i | ?
O=C(c1cnccn1)N1CCC2(CC1)CN(c1ccccc1)C2 | 0% | . | . | . | . | -9%
CSCCC(NC(=O)c1ccccc1Cl)C(=O)Nc1cccc(S(=O)(=O)N2CCCC2)c1 (centres undefined) | ? | 14% | ? | 9% | i | ?
CCc1ccccc1Nc1cc(C(=O)NCCc2ccccc2)c2ccccc2n1 | ? | . | i | . | i | ?
Oc1ccc(CN2CCN(Cc3ccccc3)CC2)c2cccnc12 | 21µM* | -17% | i | ? | ? | ?
O=C(Cn1cc(C(=O)C(=O)N2CCOCC2)c2ccccc21)Nc1cccc(C(F)(F)F)c1 | ? | -12% | i | -10% | i | ?
O=C(CSc1nc2ccccc2nc1Cc1ccccc1)N1CCc2ccccc21 | -17% | . | i | . | i | -13%
CCOC(=O)C1=C(CS(=O)(=O)c2c(C)cc(C)cc2C)NC(=O)NC1c1cccc(OC)c1 (centres undefined) | -15% | . | i | . | i | ?
Cc1cccc(N2CCN(C(=O)Cc3ccc(-n4c(=O)[nH]c5ccsc5c4=O)cc3)CC2)c1C | -19% | 8% | 15µM* | 9% | i | ?
CCCSC1=N/C(=C\C=C\c2ccco2)C(=O)S1 | 26µM* | 6% | i | -3% | i | 18µM*
COc1cc(CN(C2CC2)S(=O)(=O)c2ccccc2Br)cc(OC)c1 | ? | -1% | i | -2% | ? | 13µM*
